Measurements reported in PubChem BioAssay AID1159580 (chemical genetic matrix, 2015).
The campaign covered roughly 5,500 compounds. About 2,000 (36%) were called active. About 18% were inconclusive and are not listed. Cut-off read from the data, not from the text of the source: active = normalized growth mostly below about 0.91 (no sharp cut-off); inconclusive = no clear call, values can overlap the other calls; inactive = mostly above about 0.92. Some of the results follow.

Assay: chemical genetic growth profiling, strain panel (AID 1159580);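 note: tested at 20 µM; growth read once vehicle control cultures reached saturation at 30 °C; 1 = growth at the plate median or of vehicle wells; lower values mean less growth of the strain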
Details: S. cerevisiae deletion strains, growth OD
[1] = locus YAL040C, strain CLN3, hits give low values
[2] = locus YCL061C, strain MRC1 (second series), hits give low values
[3] = locus YDR363W, strain ESC2, hits give low values
[4] = locus YER002W, strain NOP16, hits give low values
[5] = locus YGR078C, strain PAC10, hits give low values
[6] = locus YGR229C, strain SMI1, hits give low values
[7] = locus YMR307W, strain GAS1, hits give low values
[8] = locus YNL153C, strain GIM3, hits give low values
[9] = locus YNL175C, strain NOP13, hits give low values
[10] = locus YNL197C, strain WHI3, hits give low values
[11] = locus YNL224C, strain SQS1, hits give low values
[12] = locus YOR083W, strain WHI5 (second series), hits give low values
[13] = locus YJR075W, strain HOC1, hits give low values
[14] = locus YMR263W, strain SAP30, hits give low values
[15] = locus YNL322C, strain KRE1, hits give low values
[16] = locus YNL128W, strain TEP1, hits give low values
[17] = locus YPL241C, strain CIN2, hits give low values

Measured: normalized growth

NC(=O)C1=CN(C2OC(COP(=O)(O)OP(=O)(O)OC[C@H]3O[C@@H](n4cnc5c(N)ncnc54)C(OP(=O)(O)O)[C@H]3O)C(O)C2O)C=CC1 (stereo partly drawn)
inactive: [1] 0.989 | [2] 0.997 | [3] 0.976 | [4] 0.977 | [5] 0.979 | [6] 1 | [7] 1 | [8] 1.02 | [9] 0.98 | [10] 0.986 | [11] 1 | [12] 0.991

CCCN1CCC[C@@H](c2cccc(C#N)c2)C1
inactive: locus YAL013W, strain DEP1, hits give low values 1.01 | [1] 0.986 | [2] 1.01 | locus YDR150W, strain NUM1, hits give low values 0.994 | [3] 1.04 | [4] 0.989 | [6] 1.04 | [13] 1 | [14] 1.01 | [9] 0.993 | [10] 1.04 | [11] 1.01 | [15] 1 | [12] 0.978

CCCN1CCC[C@@H](c2cccc(O)c2)C1
inactive: [1] 0.98 | [2] 1 | [3] 1.03 | [4] 0.983 | [5] 0.984 | [6] 0.999 | [13] 1 | [14] 1 | [7] 0.996 | [16] 0.999 | [9] 1.01 | [11] 0.993 | [12] 1.01 | [17] 0.999
active: [10] 0.446

CCCN1CCC[C@H](c2cccc(O)c2)C1
inactive: [1] 1 | [2] 0.999 | [3] 1.03 | [4] 0.988 | [5] 1.01 | [6] 1 | [14] 0.993 | [7] 0.992 | [16] 1.01 | [8] 1.18 | [9] 0.995 | [10] 1.01 | [11] 1 | [15] 1 | [12] 1 | locus YPL055C, strain LGE1, hits give low values 0.994 | [17] 1.01

NCCc1c[nH]c2ccc(C(N)=O)cc12
inactive: [1] 1.1 | [2] 1 | [3] 1.01 | [4] 1.01 | [5] 1.02 | [7] 1 | [8] 1.01 | [9] 1.01 | [10] 1.02 | [11] 0.997 | [12] 1.02 | [17] 1

O=c1cc(-c2ccccc2O)oc2cc(O)ccc12
inactive: locus YAL021C, strain ccr4, hits give low values 1.05 | locus YAL026C, strain drs2, hits give low values 0.977 | locus YAL030W, strain snc1, hits give low values 0.985 | locus YBL061C, strain skt5, hits give low values 0.976 | locus YBR009C, strain hhf1, hits give low values 0.979 | locus YBR023C, strain chs3, hits give low values 1 | locus YBR171W, strain sec66, hits give low values 0.951 | locus YBR231C, strain swc5, hits give low values 0.956 | locus YBR279W, strain paf1, hits give low values 0.996 | locus YCL011C, strain gbp2, hits give low values 0.977 | locus YCL016C, strain dcc1, hits give low values 1.02 | locus YCL069W, strain vba3, hits give low values 0.97 | locus YCR088W, strain abp1, hits give low values 0.956 | locus YDL005C, strain med2, hits give low values 0.956 | locus YDL040C, strain nat1, hits give low values 0.967 | locus YDR001C, strain nth1, hits give low values 0.978 | locus YDR069C, strain doa4, hits give low values 0.95 | locus YDR137W, strain rgp1, hits give low values 0.958 | locus YDR159W, strain sac3, hits give low values 0.91 | locus YDR195W, strain ref2 0.962 | locus YDR297W, strain sur2, hits give low values 0.964 | locus YDR334W, strain swr1, hits give low values 0.973 | locus YDR335W, strain msn5, hits give low values 0.979 | locus YDR392W, strain spt3, hits give low values 0.92 | locus YEL003W, strain gim4, hits give low values 0.968 | locus YEL037C, strain rad23, hits give low values 0.962 | locus YEL061C, strain CIN8 (second series), hits give low values 0.963 | locus YER015W, strain faa2, hits give low values 0.974 | locus YER016W, strain bim1, hits give low values 0.973 | locus YER111C, strain swi4, hits give low values 0.951 | locus YER155C, strain BEM2 (second series), hits give low values 0.955 | locus YFR010W, strain ubp6, hits give low values 0.952 | locus YGL167C, strain pmr1, hits give low values 0.972 | locus YGL173C, strain kem1, hits give low values 0.95 | locus YGL227W, strain vid30, hits give low values 0.964 | locus YGL240W, strain doc1, hits give low values 0.963 | locus YGL253W, strain hxk2, hits give low values 0.932 | locus YHR013C, strain ard1, hits give low values 0.952 | locus YHR027C, strain rpn1, hits give low values 0.965 | locus YHR030C, strain SLT2, hits give low values 0.978 | locus YHR079C, strain IRE1, hits give low values 0.987 | locus YHR142W, strain chs7, hits give low values 0.965 | locus YJL092W, strain hpr5, hits give low values 0.954 | locus YJL095W, strain BCK1 (second series), hits give low values 0.994 | locus YJL095W, strain BCK1, hits give low values 0.997 | locus YJL115W, strain asf1, hits give low values 0.97 | locus YJL129C, strain trk1, hits give low values 0.945 | locus YJL154C, strain vps35, hits give low values 0.979 | locus YJL164C, strain tpk1, hits give low values 0.992 | locus YJL166W, strain qcr8, hits give low values 0.966 | locus YJR066W, strain TOR1, hits give low values 0.929 | locus YKL160W, strain elf1, hits give low values 1.03 | locus YKR026C, strain gcn3, hits give low values 0.972 | locus YKR091W, strain srl3, hits give low values 0.982 | locus YLL001W, strain dnm1, hits give low values 0.987 | locus YLL026W, hits give low values 0.969 | locus YLL041C, strain sdh2, hits give low values 0.977 | locus YLR027C, strain aat2, hits give low values 0.998 | locus YLR113W, strain HOG1, hits give low values 1 | locus YLR221C, strain rsa3, hits give low values 0.938 | locus YLR258W, strain gsy2, hits give low values 0.994 | locus YLR262C, strain YPT6 (second series), hits give low values 0.968 | locus YLR320W, strain mms22, hits give low values 0.95 | locus YLR342W, strain FKS1, hits give low values 0.974 | locus YLR357W, strain rsc2, hits give low values 0.978 | locus YLR370C, strain arc18, hits give low values 0.966 | locus YLR384C, strain iki3, hits give low values 0.959 | locus YML120C, strain ndi1, hits give low values 0.996 | locus YMR058W, strain fet3, hits give low values 0.981 | locus YMR125W, strain sto1, hits give low values 0.977 | locus YMR129W, hits give low values 0.987 | locus YMR205C, strain PFK2, hits give low values 0.996 | locus YMR231W, strain pep5, hits give low values 0.966 | locus YNL071W, strain lat1, hits give low values 0.991 | locus YNL183C, strain NPR1, hits give low values 0.909 | locus YNL209W, strain ssb2, hits give low values 0.996 | locus YNL248C, strain rpa49, hits give low values 0.969 | locus YNL322C, strain KRE1 (second series), hits give low values 0.974 | locus YNR049C, strain mso1, hits give low values 0.979 | locus YOR001W, strain rrp6, hits give low values 0.899 | locus YOR070C, strain gyp1, hits give low values 0.978 | locus YOR080W, strain dia2, hits give low values 0.972 | locus YOR083W, strain WHI5, hits give low values 1.03 | locus YOR106W, strain vam3, hits give low values 0.989 | locus YOR231W, strain MKK1, hits give low values 0.989 | locus YOR265W, strain rbl2, hits give low values 0.97 | locus YOR270C, strain vph1, hits give low values 0.916 | locus YOR290C, strain snf2, hits give low values 1.02 | locus YPL051W, strain arl3, hits give low values 0.975 | locus YPL078C, strain atp4, hits give low values 1.05 | locus YPL106C, strain sse1, hits give low values 0.984 | locus YPL240C, strain hsp82, hits give low values 0.971 | locus YPL256C, strain CLN2, hits give low values 0.95
